About 79,000 compounds went through this panel and 15% of them were active in at least one assay; those are over-represented in the sample as a whole. No stated cut-off is given here; in the data, active means growth inhibition above about 70%; inactive means the rest. Where a SMILES comes first, the peptide text is derived from it. [ ]: non-standard residue; d: D form. ξ: configuration not given here. ξF = NC(Cc1ccccc1)C(=O)O
Columns and labels:
[1] = NCI Yeast Anticancer Drug Screen. Data for the rad50 strain (AID 155);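 further: 0% = growth of vehicle-only cultures of the same strain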; conditions: S. cerevisiae rad50 strain growth inhibition; at 50.0 µM; active compounds read high
Method in brief: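 Genetically altered yeast (DNA repair pathway); compound treatment; growth inhibition vs vehicle ctrl.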

[2] = NCI Yeast Anticancer Drug Screen. Data for the mec2-1 strain (AID 157); conditions: S. cerevisiae mec2-1 strain, at 50.0 µM, active compounds read high
Method in brief: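 Each compound was tested on mec2-1 yeast, a strain altered in DNA damage repair or cell cycle control. Growth inhibition is reported relative to vehicle.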

[3] = NCI Yeast Anticancer Drug Screen. Data for the sgs1 mgt1 strain (AID 161);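 further: 0% = growth of cultures given vehicle only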; conditions: S. cerevisiae sgs1 mgt1 strain, at 50.0 µM, active compounds read high
Method in brief: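 Inhibition of yeast growth, normalised to vehicle-treated controls, is reported for a strain bearing genetic alterations in DNA damage repair.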

[4] = NCI Yeast Anticancer Drug Screen. Data for the cln2 rad14 strain (AID 165);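 further: 0% = growth equal to vehicle treated cultures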; conditions: S. cerevisiae cln2 rad14 strain, at 50.0 µM, active compounds read high
Method in brief: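 Test compounds were added to cln2 rad14 yeast cultures; inhibition of growth was then determined by comparison with vehicle treatment.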

[5] = NCI Yeast Anticancer Drug Screen. Data for the bub3 strain (AID 167); conditions: S. cerevisiae bub3 mutant strain, at 50.0 µM, active compounds read high
Method in brief: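 Yeast carrying a defined mutation is treated with each compound, and growth is compared with that of vehicle-exposed cells to give inhibition.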

[6] = NCI Yeast Anticancer Drug Screen. Data for the mlh1 rad18 strain (AID 175); conditions: S. cerevisiae mlh1 rad18 strain growth inhibition; at 50.0 µM; active compounds read high
Method in brief: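 Inhibition values reflect reduced growth of mutant yeast versus vehicle-treated controls following compound exposure; the mutations affect DNA damage repair.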

Measured: growth inhibition

Nc1ccc(F)c(Cl)c1
inactive: [1] 0.85% | [2] -16.4% | [3] 10.7% | [4] -17.9% | [5] -4.25% | [6] 14.7%

CC(C)CCCC(C)C1CCC2C3C(=O)C=C4CC(OC(=O)CCC(C)C)CCC4(C)C3CCC12C (configuration not stated)
inactive: [1] -0.05% | [2] 11.9% | [3] 25.3% | [4] 19.8% | [5] -0.55% | [6] 0.25%

CN(C)c1ncnc2nc[nH]c12
inactive: [1] -14.6% | [2] 0.7% | [3] -6.1% | [4] -14.4% | [5] -2.6% | [6] 16.3%

CCOC(=O)CC(=O)C(=O)NNC1=NCCCN1
inactive: [1] 7.25% | [2] -5.35% | [3] -20.1% | [4] 14.2% | [5] 2.3% | [6] 0.45%

CC(=O)OCC1OC(n2cc(C)c(=O)[nH]c2=O)C(NC(=O)C(Cl)(Cl)Cl)C(OC(C)=O)C1OC(C)=O (configuration not stated)
inactive: [1] 6.3% | [2] -4.6% | [3] 2.75% | [4] 0% | [5] 0% | [6] 2.3%

CC(c1ccccc1)N1COc2cc3c(cc2C1)CN(C(C)c1ccccc1)CO3 (configuration not stated)
inactive: [1] -11.8% | [2] 0.4% | [3] -6.8% | [4] -28.3% | [5] -1.3% | [6] 6.7%

COc1ccc2c(c1)/C(=C/c1cc(OC)c(OC)c(OC)c1)C(=O)N2
inactive: [1] 4.3% | [2] -27.2% | [3] -8.7% | [4] -1.4% | [5] 1.2% | [6] 2.85%

Cc1ncc(CO)c(/C=N/NC(N)=S)c1O
inactive: [1] 3.3% | [2] -13.9% | [3] 3.7% | [4] -34.9% | [5] 0.05% | [6] 13.6%

O=[N+]([O-])c1cc(Br)ccc1P(=O)(O)O
inactive: [1] 9.25% | [2] 8.8% | [3] -1.25% | [4] 7.85% | [5] 16.9% | [6] -4.95%

O=C1c2ccccc2C(=O)c2c(O)cc([N+](=O)[O-])cc21
inactive: [1] 18.2% | [2] 3.05% | [3] 11.7% | [4] 6.05% | [5] 14.2% | [6] -1.5%

CC(=N\N=C\c1ccccn1)/C(C)=N/N=C(C)/C(C)=N/N=C(C)/C(C)=N/N=C/c1ccccn1
inactive: [1] 31.7% | [2] 22.2% | [3] 21.4% | [4] 14.2% | [5] 15.2% | [6] -34%

COc1ccc2nc3cc(Cl)ccc3c(NN3CCN(CCO)CC3)c2c1
inactive: [1] -24.1% | [2] -7.9% | [3] -20.1% | [4] 0.25% | [5] 2.3% | [6] -3.6%

c1ccc2c(C3=NCCO3)cccc2c1
inactive: [1] 11.7% | [2] 9.7% | [3] 8.3% | [4] -34.6% | [5] 4% | [6] 11.8%

CC1OC(O[C@H]2CC[C@]3(C)[C@H]4CC=C5[C@@H]6[C@@H](C)[C@H](C)CC[C@]6(C(=O)O)CC[C@@]5(C(=O)O)[C@]4(C)CC[C@H]3C2(C)C)C(O)C(O)C1O (some centres not stated)
inactive: [1] -17.5% | [2] -9.8% | [3] -10.6% | [4] -5.7% | [5] -13.7% | [6] -58.5%

O=C(/C=C/c1ccc(O)c(O)c1)OC1C[C@@](O)(C(=O)O)C[C@@H](O)[C@H]1OC(=O)/C=C/c1ccc(O)c(O)c1 (some centres not stated)
inactive: [1] 17.8% | [2] -14.1% | [3] 21.1% | [4] -2.95% | [5] -6% | [6] 25.9%

C#CCOCCCC(=O)O
inactive: [1] 6.95% | [2] -8.2% | [3] 0.6% | [4] 0.3% | [5] 16.2% | [6] 11.7%

CCOC(=O)c1ccc(-n2nc3nc(N)[nH]c(=O)c3n2)cc1
inactive: [1] -17.8% | [2] -21.2% | [3] -4.35% | [4] -4.15% | [5] -52.9% | [6] -34.4%

O=C1CSC2=NC3=C(CSC/C3=C\c3ccccc3)C(c3ccccc3)N12 (configuration not stated)
inactive: [1] 14.4% | [2] 11.5% | [3] 21.2% | [4] 35.8% | [5] 21% | [6] -25.6%

NC(Cc1ccccc1)C(=O)NCC(=O)O (configuration not stated) (H-[ξF]-Gly-OH)
inactive: [1] -7.45% | [2] 8.65% | [3] -6.35% | [4] -26.4% | [5] -11.7% | [6] -12.3%

NC(Cc1ccccc1CP(=O)(O)O)C(=O)O (configuration not stated)
inactive: [1] -46.8% | [2] -41.1% | [3] -16.4% | [4] -4.9% | [5] -29.9% | [6] -44.2%

C[N+](C)(C)C=Nc1cccc2c1CCCC2
inactive: [1] 2.6% | [2] -37.8% | [3] -26.4% | [4] -7.05% | [5] 6.05% | [6] 1.55%

COC(=O)NN(C(=O)OC)C12CCCCC1N(C(=O)OC)N(C(=O)OC)c1c2ccc2cc(OC)ccc12 (configuration not stated)
inactive: [1] 24.4% | [2] -0.7% | [3] 7.65% | [4] -14.1% | [5] 4.2% | [6] 10.9%

S=C(SCc1nc(-c2ccc(Cl)cc2)no1)N1CCSCC1
inactive: [1] -1.9% | [2] -24.9% | [3] 17.9% | [4] -2.6% | [5] -3.25% | [6] -9.4%

O=C(O)C(O)c1ccc(Cl)cc1Cl (configuration not stated)
inactive: [1] 1.3% | [2] -5.85% | [3] 10.9% | [4] 7.25% | [5] -19.3% | [6] 1.35%

O=C1C(=Cc2cccnc2)C(=O)c2ccccc21
inactive: [1] 26% | [2] 15.3% | [3] 42.4% | [4] 18.9% | [5] 6.7% | [6] 9%

CC(=O)OC1CCC2(C)C3=CCC4(C)C(C(C)=O)=CCC4C3CCC2C1 (configuration not stated)
inactive: [1] -27.9% | [2] -21.9% | [3] -29.2% | [4] 12.6% | [5] -22.9% | [6] -23.1%

ClC(Cl)(Cl)C(Cl)(Cl)C(Cl)(Cl)Cl
inactive: [1] 42.1% | [2] 14.8% | [3] 16% | [4] -19.4% | [5] 6.75% | [6] 24.3%

COc1ccc(N2C(=O)C3c4[nH]c5cccc(C)c5c4C4CCC(C(C)(C)C)CC4C3C2=O)cc1 (configuration not stated)
inactive: [1] 8.75% | [2] -21.1% | [3] -5.75% | [4] -10.6% | [5] 2.8% | [6] 6%

CCCCN(CCCC)CC1OCCO1
inactive: [1] -6.35% | [2] -0.5% | [3] -2.45% | [4] -16.6% | [5] 2.7% | [6] -2.6%

O=C1Nc2ccc3c4c(ccc1c24)CC3
inactive: [1] 10.3% | [2] -0.8% | [3] -0.3% | [4] -6.1% | [5] 10.7% | [6] 16.8%

CC12CCC(=O)OC1(C)OC(=O)CC2 (configuration not stated)
inactive: [1] 10.4% | [2] 17.1% | [3] 2.85% | [4] -5.75% | [5] 7.7% | [6] -7.7%

COC(=O)CN1C(=O)OC(c2ccccc2)C1=O (configuration not stated)
inactive: [1] -0.4% | [2] 1.15% | [3] -4.1% | [4] 8.15% | [5] -3.85% | [6] -13.4%

CCCCC(CC)COC(=O)COc1ccc(C(C)c2ccc(OCC(=O)OCC(CC)CCCC)cc2)cc1 (configuration not stated)
inactive: [1] -6.6% | [2] 10.5% | [3] 7.9% | [4] -3.55% | [5] 3.2% | [6] -38.2%

COc1ccc2c(c1OC)OC1CNc3cc(C)c(C)cc3N=C1C2 (configuration not stated)
inactive: [1] 6.1% | [2] 3.35% | [3] 4.05% | [4] -42.2% | [5] 12.8% | [6] 7.35%

CCCCC1(CN(C)C)C(=O)N(C)C(=O)N(C2CCCCC2)C1=O (configuration not stated)
inactive: [1] 9.15% | [2] 10.2% | [3] 1.4% | [4] 21.9% | [5] -4.2% | [6] 9.6%

CCCCS(=O)(=O)N1CCCC1
inactive: [1] 4.15% | [2] -10.3% | [3] 1.9% | [4] -28.2% | [5] -5% | [6] -5.85%

COC1OC(C(=O)O)C(O)C(O)C1O (configuration not stated)
inactive: [1] 6.75% | [2] -21.1% | [3] -2.6% | [4] -4% | [5] -17.6% | [6] 8.3%

O=C(O)C1CCC2CCCC21 (configuration not stated)
inactive: [1] -25.2% | [2] -7.3% | [3] 8.95% | [4] -10.9% | [5] -18% | [6] 15.5%

CC(C)(C)c1cc(Br)c(O)c(CN(Cc2cc(C(C)(C)C)cc(Br)c2O)C2CCCCC2)c1
inactive: [1] 16.1% | [2] -24.9% | [3] -34.2% | [4] -14.2% | [5] -35.2% | [6] 1.35%

C/C(=N\N=P(c1ccccc1)(c1ccccc1)c1ccccc1)c1ccccc1
inactive: [1] 5.15% | [2] -6.5% | [3] 9.35% | [4] -1.4% | [5] 2.6% | [6] -14.3%

CCN(CC)/C(C=[N+]=[N-])=N\C(N)=N\S(=O)(=O)c1ccc(OC)cc1
inactive: [1] -37.2% | [2] -13.9% | [3] -13.8% | [4] -28% | [5] 4.05% | [6] 13.4%

COc1ccc(-c2cc(C(=O)Nc3cccc(C(F)(F)F)c3)[nH]c(=S)n2)cc1
inactive: [1] -26.2% | [2] -7.95% | [3] -42% | [4] 19.3% | [5] -14.1% | [6] -20.9%
